From the GenesisPotency data set
About 45 (0.07%) of roughly 65,000 compounds were called active. This is one part of a sample in which actives are shown more often than they occur. Calls follow the shape of the full dose curve.

Tested on: T1, 
T1 sequence (whole entry): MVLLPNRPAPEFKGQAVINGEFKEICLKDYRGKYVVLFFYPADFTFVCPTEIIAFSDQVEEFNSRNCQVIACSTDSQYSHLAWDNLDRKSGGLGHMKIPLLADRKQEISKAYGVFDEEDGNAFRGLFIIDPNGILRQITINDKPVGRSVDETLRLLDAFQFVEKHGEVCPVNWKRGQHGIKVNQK
Assay: Schistosoma Mansoni Peroxiredoxins (Prx2)

| Compound | outcome |
| --- | --- |
| CCc1nc(OCCN(CC)CC)c2oc3ccccc3c2n1.Cl | inactive |
| COC(=O)Cc1c(C)c2ccc(OC(=O)c3ccco3)cc2oc1=O | active |
| COc1ccc(S(=O)(=O)N(Cc2cc3ccc(OC)cc3[nH]c2=O)CC2COCCO2)cc1 (stereo not given) | active |
| CC(=O)Oc1cc(OC(C)=O)c2c(C)cc(=O)oc2c1 | active |
| O=C1c2ccccc2C(=O)N1CCCCn1c(=O)oc2ccccc21 | inactive |
| CN(C)c1oc(-c2ccccc2Cl)nc1C#N | active |
| CCC(=O)Oc1ccc2c(C)c(Cl)c(=O)oc2c1 | active |
| c1ccc(Cc2nn3c(C4COc5ccccc5O4)nnc3s2)cc1 (stereo not given) | inactive |
| Cc1cc(C)c2cc(CN(CC3CCCO3)S(=O)(=O)c3ccc4c(c3)OCCO4)c(=O)[nH]c2c1 (stereo not given) | active |
| O=C(/N=C1\NC(=O)C(F)(C(F)(F)F)S1)NC1CCCCC1 (stereo not given) | active |
